Assay results as given in PubChem BioAssay (NCI).
The panel holds about 79,000 compounds, 15% with a hit somewhere; the sample as a whole holds those more often. The source made the active and inactive calls. No stated cut-off is given here; in the data, active means growth inhibition above about 70%; inactive means the rest. Where a SMILES comes first, the peptide text is derived from it. The star is where a group is joined. Cbz = O=C(OCc1ccccc1)*

Legend:
[1] = NCI Yeast Anticancer Drug Screen. Data for the rad50 strain (AID 155);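 further: 0% = growth of vehicle-only cultures of the same strain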; conditions: S. cerevisiae rad50 strain growth inhibition; at 50.0 µM; stronger effect = higher value
How it was run: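 Inhibition values express reduced yeast growth in compound-treated cultures relative to vehicle-treated controls.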

[2] = NCI Yeast Anticancer Drug Screen. Data for the mec2-1 strain (AID 157); conditions: S. cerevisiae mec2-1 strain, at 50.0 µM, stronger effect = higher value
How it was run: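 Mutant yeast (mec2-1) grown with compound; growth inhibition relative to vehicle control reported.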

[3] = NCI Yeast Anticancer Drug Screen. Data for the sgs1 mgt1 strain (AID 161);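 further: 0% = growth of cultures given vehicle only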; conditions: S. cerevisiae sgs1 mgt1 strain, at 50.0 µM, stronger effect = higher value
How it was run: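 Compounds are added to genetically altered yeast, and growth is compared with cultures given vehicle alone to give percent inhibition.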

[4] = NCI Yeast Anticancer Drug Screen. Data for the cln2 rad14 strain (AID 165);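 further: 0% = growth equal to vehicle treated cultures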; conditions: S. cerevisiae cln2 rad14 strain, at 50.0 µM, stronger effect = higher value
How it was run: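 Readout is yeast growth inhibition versus vehicle-treated controls, using a strain with cln2 and rad14 alterations exposed to compound.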

[5] = NCI Yeast Anticancer Drug Screen. Data for the bub3 strain (AID 167); conditions: S. cerevisiae bub3 mutant strain, at 50.0 µM, stronger effect = higher value
How it was run: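 Steps: expose the mutant yeast strain to compound; grow alongside vehicle-treated cultures; measure growth; express inhibition against the vehicle cultures.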

[6] = NCI Yeast Anticancer Drug Screen. Data for the mlh1 rad18 strain (AID 175); conditions: S. cerevisiae mlh1 rad18 strain growth inhibition; at 50.0 µM; stronger effect = higher value
How it was run: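 Genetically defined yeast (DNA repair-deficient) exposed to compounds; growth inhibition determined relative to vehicle.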

Measured: growth inhibition

S=c1cc(S)nc[nH]1
inactive: [1] 29% | [2] 8.3% | [3] 11.9% | [4] 20.9% | [5] 23.9% | [6] 9.45%

O=[N+]([O-])c1ccc2c(c1)nc(-c1ccccn1)n2CCc1ccncc1
inactive: [5] 56.2%
active: [1] 95.2% | [2] 98.7% | [3] 99% | [4] 87% | [6] 99.2%

Nc1cnc(Nc2cccc3ccccc23)o1
inactive: [1] -26.3% | [2] -35.3% | [3] -14.1% | [4] 0.35% | [5] 8.85% | [6] -15.7%

O=C1C(Cl)C(c2ccccc2)N1n1cnc2ccccc2c1=O (configuration not stated)
inactive: [1] -16.2% | [2] -2.15% | [3] -24.1% | [4] -3.3% | [5] 3.9% | [6] -12.7%

COc1ccc(NS(=O)(=O)c2ccc(NCc3c4ccccc4nc4cc(Cl)ccc34)cc2)nn1
inactive: [1] 20.2% | [2] 45% | [3] 9.65% | [4] -30.8% | [5] -8.3% | [6] 37.5%

CC(Cl)S(N)(=O)=O (configuration not stated)
inactive: [1] -11.7% | [2] -11.7% | [3] -19.2% | [4] -6.45% | [5] 7.45% | [6] 2.15%

CNC(=O)OCc1c(COC(=O)NC)c(C)n(-c2ccc3c(c2)OCO3)c1C
inactive: [1] -3.2% | [2] -6.95% | [3] 19.2% | [4] -0.45% | [5] 1.35% | [6] -40.3%

O=C(Cc1ccc([N+](=O)[O-])c([N+](=O)[O-])c1CC(=O)C(=O)Nc1cc(Cl)ccc1Cl)C(=O)Nc1cc(Cl)ccc1Cl
inactive: [1] -16% | [2] -23.8% | [3] -14.8% | [4] 12.3% | [5] 25.1% | [6] -4.3%

ClC(Cl)(Cl)SSC(=Nc1ccccc1)SSC(Cl)(Cl)Cl
inactive: [2] 21.4% | [3] 51.6% | [4] -0.8% | [5] 64.3% | [6] 69.5%
active: [1] 70.8%

CCCCN(CCCC)CC(O)c1cc(-c2ccccc2)nc2c(O)cccc12 (configuration not stated)
inactive: [1] -28.6% | [2] 22.4% | [3] -18.2% | [4] -14.4% | [5] 3.6% | [6] -12.2%

Cc1cc(C)c(C)c(C)c1C
inactive: [1] 17.6% | [2] -8.15% | [3] 14.8% | [4] 2.55% | [5] -3.6% | [6] 20.6%

Cc1[nH]c(-c2ccccc2)c2nc(N(C)C)oc(=O)c12
inactive: [1] -11.4% | [2] 29.3% | [3] 17.4% | [4] 10.5% | [5] 34.1% | [6] -5.25%

CC(=O)c1c(O)ccc2c(C)cc(=O)oc12
inactive: [1] 37.5% | [2] 18.8% | [3] 7.4% | [4] 3.1% | [5] 26.9% | [6] 15.8%

CCCCOC(=O)c1cccc2c1-c1ccccc1C2=O
inactive: [1] 9.75% | [2] -6.55% | [3] -2% | [4] -14.9% | [5] 13.8% | [6] -0.7%

COC(=O)/C(C)=C/C=C/C(OC)C(OC(N)=O)/C(C)=C/C(C)C(O)C(CC(C)CC1=C(OC)C(=O)C=C(N)C1=O)OC (configuration not stated)
inactive: [1] 5.85% | [2] 24.8% | [3] 17% | [4] 9.3% | [5] 2.85% | [6] 13.8%

O=C(Nc1nc2ccc([N+](=O)[O-])cc2s1)C(=O)C(C(=O)c1ccccc1F)C1OC(=O)c2ccccc21 (configuration not stated)
inactive: [1] 29.8% | [2] 39.6% | [3] 59.5% | [4] 25.6% | [5] 38.5% | [6] 27.8%

CCOC(=O)/C(C#N)=C\NC(=O)NC
inactive: [1] 3% | [2] 2.3% | [3] 2.2% | [4] -18.4% | [5] -5.25% | [6] -0.5%

Cc1ccc(S(=O)(=O)N/N=C2/C(=O)NC(=O)C(=O)C2c2nc3ccccc3s2)cc1 (configuration not stated)
inactive: [1] 12.4% | [2] -2.6% | [3] 13.6% | [4] -19.1% | [5] 8.45% | [6] 12.4%

CN(C)Cn1c2ccccc2c2ccccc21
inactive: [1] -2.05% | [2] -1.1% | [3] 3.9% | [4] 0.1% | [5] -0.8% | [6] -12.4%

OCCCCC(c1ccc(O)cc1)c1ccc(O)cc1
inactive: [1] 17% | [2] -52.3% | [3] 8.8% | [4] 25.1% | [5] -18.9% | [6] -14.7%

C/C(=N\NC(=O)c1cccnc1)c1cccc(/C(C)=N/NC(=O)c2cccnc2)n1.CC(=O)[O-].CC(=O)[O-].[Zn+2]
inactive: [1] -5.45% | [2] 5.15% | [3] -2.6% | [4] -15.2% | [5] -6.1% | [6] -4%

COC(=O)C(CO)NC(=O)C(CO)NC(=O)OCc1ccccc1 (stereo not drawn) (Cbz-Ser-Ser-OMe; configuration not given here)
inactive: [1] -9.8% | [2] 3.7% | [3] -0.25% | [4] 7.4% | [5] -10% | [6] -16.4%

CC1(C)N=C(/C=N/O)C(C)(C)N1O
inactive: [1] 6.65% | [2] 0.55% | [3] 6.15% | [4] 6.3% | [5] -4.95% | [6] -18.7%

O=C(COc1cc(Cl)c(Cl)cc1Cl)Nc1ccccc1Br
inactive: [1] 2.5% | [2] -6.9% | [3] 0.1% | [4] -15.9% | [5] 2.2% | [6] -8.85%

COc1c(F)c(F)c(/C(O)=C\c2nc3ccccc3[nH]c2=O)c(F)c1F
inactive: [1] -19.6% | [2] -22.9% | [3] -17.4% | [4] 13.6% | [5] -2.05% | [6] -11.3%

CC1(C)COC(C2(C)C(=O)C=C(c3ccccc3)c3ccccc32)=N1 (configuration not stated)
inactive: [1] 25.3% | [2] -11.8% | [3] 29.8% | [4] 12.8% | [5] 3.9% | [6] 11.8%

Cc1ccccc1-c1nc(/C=C2\C(=O)C=Cc3ccccc32)c(O)o1
inactive: [1] -17.3% | [2] -4.45% | [3] -1.1% | [4] 23.6% | [5] -2.55% | [6] -1.6%

COc1cc(C)cc(C(=O)C2=NNCC2c2ccccc2)c1O (configuration not stated)
inactive: [1] 23.1% | [2] 19.4% | [3] 26.8% | [4] 10.9% | [5] 17.1% | [6] 16.2%

Brc1ccccn1
inactive: [1] 35.5% | [2] 11% | [3] 6.2% | [4] -15.1% | [5] 28.3% | [6] 22.8%

CC12C=CC(=O)C=C1CCC1C2C(O)CC2(C)/C(=C\CO)CCC12 (configuration not stated)
inactive: [1] -4.05% | [2] -1.75% | [3] 6.55% | [4] -15.8% | [5] 60.2% | [6] -3.35%

Clc1ccc(-n2ncc3c2-c2ccccc2CCC3)cc1
inactive: [1] 31.4% | [2] -6.5% | [3] 3.5% | [4] 4.85% | [5] 48.2% | [6] 34.3%

CN(CCOc1ccccc1)Cc1ccccc1
inactive: [1] 33.1% | [2] 7.15% | [3] 50.7% | [4] 31.3% | [5] 40.1% | [6] 34.4%

O=C(O)Cc1cccc(C(=O)O)c1
inactive: [1] -1.55% | [2] -8% | [3] -7.3% | [4] 8.4% | [5] -0.45% | [6] -3.35%

Cn1c2c(c3ccccc31)C(=O)CC2(C)C
inactive: [1] -5.6% | [2] -4.8% | [3] -2.35% | [4] -18.2% | [5] -30.6% | [6] 2.15%

CCCCCCC(=O)OCC
inactive: [1] 16.3% | [2] -3.4% | [3] -4.7% | [4] 0.9% | [5] 12.9% | [6] 14.2%

CCCCc1ccc(N=Nc2ccccc2)cc1
inactive: [1] -9.35% | [2] -17.5% | [3] -15.6% | [4] -59% | [5] -6.05% | [6] -32.2%

Fc1cccc(CSC(=S)Nc2ccc(Cl)c(C(F)(F)F)c2)c1
active: [1] 99.1% | [2] 99.5% | [3] 99.5% | [4] 99.2% | [5] 99.2% | [6] 99%
